# Reference: PubChem BioAssay (Tox21)
# Values joined by “and” are separate entries in the source; they are usually repeats but may differ in a detail not shown here. Equal values may be shown once. Results filed as inconclusive are left out. Active and inactive are the calls of the source. The call rests on the fitted dose curve; in most records, active means well fitted activation curve with a large enough effect in the repeat runs; inconclusive means weak or mixed curves; inactive means flat fitted curve, though single readings scatter.
# Test: A CellTox Green Cytotoxicity Assay to monitor cytotoxicity in HepG2 cells - 8 hour (AID 1224890); further: nearly all actives have a fitted effect of over 45% in size
# Settings: CellTox Green fluorescence; series mostly up to 76.8 µM; cytotoxicity increase: at the top concentration
# Source text: National Center for Advancing Translational Sciences [NCATS]
# NIH Chemical Genomics Center [NCGC]
# U.S. Environmental Protection Agency [EPA]
# National Institutes of Environmental Health Sciences [NIEHS]
# National Toxicology Program [NTP]
# Cell-based models are critical for drug discovery. Determining the natural cytotoxic effects resulting from test compounds is an essential research activity. A CellTox Green Cytotoxicity Assay to monitor cytotoxicity in real time of continues cell culture during 40 hours of the compound treatment was used to screen Tox21 10K library compounds in HepG2 cells. CellTox Green Cytotoxicity Assay is a nonlytic, homogeneous, biofluorescent method to measure cytotoxicity in cell culture after experimental manipulation. The assay system uses a proprietary asymmetric cyanine dye that is excluded from viable cells but preferentially stains the dead cell's DNA. […] Viable cells produce no appreciable increases in fluorescence. Therefore, the fluorescence signal produced by the binding interaction with dead cell DNA is proportional to cytotoxicity.
# The mixture of HepG2 cell suspension and reagents were dispensed at 600cells/6 ul/well in 1536-well tissue culture treated black solid bottom plates using a Multidrop dispenser. After the assay plates were incubated at a 37 C/5% CO2 incubator for 5 hours, 23 nL of compounds dissolved in DMSO, positive and negative controls was transferred to the assay plate by a pintool work station. The plates were incubated at 37 C for 40 hours. The fluorescence intensity were measured at 0h, 8h, 16h, 24h, 32h and 40h time points using ViewLux plate reader during compound treatment.
# On the % scale 0 is the no-effect control and ±100 the full control effect; potency means the concentration at half of the fitted maximal effect.
Compound,cytotoxicity increase,Potency
CC(C)=C1CC[C@@H](C)CC1=O,-7.04% (inactive),–
CCCC(O)C(O)CO (stereo not given),-0.985% (inactive),–
O=C(O)CCn1c2c(c3ccccc31)C[C@H](NS(=O)(=O)c1ccc(F)cc1)CC2,-15.1% [at 35.3 µM] (inactive),–
S=C(SSSSSSC(=S)N1CCCCC1)N1CCCCC1,-7.66% [at 15.8 µM] (inactive),–
C=CC(=O)OCCN(CC)CC,0.69% (inactive),–
c1cc(OCC2CO2)cc(OCC2CO2)c1 (stereo not given),-5.63% (inactive),–
CN1CN(C)CN(C)C1,-4.63% (inactive),–
CCCCCCCCCCCCCCCCCO,1.25% [at 15.8 µM] (inactive),–
COc1cccc(OC)c1O,-8.4% (inactive),–
CC(=O)Oc1ccc(C2(c3ccc(OC(C)=O)cc3)C(=O)Nc3ccccc32)cc1,1.33% [at 35.3 µM] (inactive),–
CC1(C)C(=O)N(Br)C(=O)N1Br,1.27% (inactive),–
COc1cccc(O)c1,0% (inactive),–
CCCCCCCC(=O)OCC,6.29% (inactive),–
Cc1cncc(C)c1,0.172% (inactive),–
C=C/C=C/C=C/CCCCC,-1.01% [at 15.8 µM] (inactive),–
C[n+]1c2cc(N)ccc2cc2ccc(N)cc21 (tested in a mixture with another compound),–,23.9 µM (active)
Cc1oc(-c2ccccc2)nc1CCOc1ccc(C[C@H](Nc2ccccc2C(=O)c2ccccc2)C(=O)O)cc1,14.6% (inactive),–
CCN1CCN(c2cc(-c3ccc(F)cc3)c3c(n2)CCCCCC3)CC1,2.47% [at 15.8 µM] (inactive),–
CCCCOCC,-11.8% (inactive),–
CCCCOc1ccc(C(=O)CCN2CCCCC2)cc1,–,21.3 µM (active)

Compound,cytotoxicity increase,Potency
CCC(C)(C)c1cc(O)c(C(C)(C)CC)cc1O,7.42% (inactive),–
Cc1ccc(N)cc1O,6.87% (inactive),–
C[C@@]12C(=O)OC(=O)[C@]1(C)C1CCC2O1,–,23.9 µM (active)
C=CC(=O)OCC(O)COc1ccccc1 (stereo not given),-12.7% (inactive),–
CC(C)(c1cc(Br)c(O)c(Br)c1)c1cc(Br)c(O)c(Br)c1,–,inactive
COC(=O)CC(C)CCC=C(C)C (stereo not given),4.81% (inactive),–
Nc1ccc2cc3ccc(N)cc3nc2c1,–,49 µM (active) and 21.3 µM (active)
CC(C)(C)c1cc(CCC(=O)NCCCCCCNC(=O)CCc2cc(C(C)(C)C)c(O)c(C(C)(C)C)c2)cc(C(C)(C)C)c1O,1.53% (inactive),–
CCCCOC(=O)C(C)CC (stereo not given),0.713% (inactive),–
COC(=O)CC#N,1.52% (inactive),–
O[C@@H](c1cc(C(F)(F)F)nc2c(C(F)(F)F)cccc12)[C@H]1CCCCN1,–,26.8 µM (active)
NC(=O)c1ccccc1N,-4.89% (inactive),–
CCN(CC)c1cccc(C)c1,-6.53% (inactive),–
O=S(=O)(O)c1cc(S(=O)(=O)O)c2ccc3c(S(=O)(=O)O)cc(S(=O)(=O)O)c4ccc1c2c43,7.21% [at 15.8 µM] (inactive),–
CCOC(=O)CN,-2.19% (inactive),–
COCC(=O)O[C@]1(CCN(C)CCCc2nc3ccccc3[nH]2)CCc2cc(F)ccc2[C@@H]1C(C)C,–,23.9 µM (active)
C[C@@H]1CC[C@H]2C(C)(C)[C@H]3C[C@@]12CC[C@@]3(C)O,31.9% (inactive),–
CCN(CC)CCSC(=O)C(c1ccccc1)c1ccccc1,0.446% [at 35.3 µM] (inactive),–
COC(=O)[C@]1(C)CCC[C@@]2(C)[C@H]1CC=C1C=C(C(C)C)CC[C@@H]12,–,38.9 µM (active)
CCOC(=O)C1=C(C)NC(C)=C(C(=O)OCC)C1c1ccccc1/C=C/C(=O)OC(C)(C)C,13.4% [at 35.3 µM] (inactive),–
